# Assay outcomes (PubChem)
# Shown is part of a subset that was picked to be rich in hits.
# IL1B secr inh = qHTS for Inhibitors of Inflammasome Signaling: IL-1-beta AlphaLISA Primary Screen | THP-1 LPS/ATP IL-1B secretion, AlphaLISA, 16 h; stronger effect = lower value | activity change, % at 57.5 µM | actives 4.7% (n = 360,000); in the data active = activity change below about -50%; inconclusive = mostly about -30% to -49%
#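 Secreted IL-1B measured by AlphaLISA bead assay after 16 h compound exposure of THP-1 cells; compounds (final up to 57.5 uM) added 1 h before LPS (250 ng/mL) and ATP (1.25 mM) stimulation; lower signal means less secretion.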
# ALOX12 inh = Primary qHTS assay for inhibitors of human arachidonate 12S-lipoxygenase (ALOX12): Round 2; actives 1.1% (n = 580,000); Potency, µM (series often up to 108 µM), hits mostly inhibitors; AID 1671190, 2021; purified 12hLO, xylenol orange hydroperoxide absorbance
# Target sequence (P18054 whole entry, looked up): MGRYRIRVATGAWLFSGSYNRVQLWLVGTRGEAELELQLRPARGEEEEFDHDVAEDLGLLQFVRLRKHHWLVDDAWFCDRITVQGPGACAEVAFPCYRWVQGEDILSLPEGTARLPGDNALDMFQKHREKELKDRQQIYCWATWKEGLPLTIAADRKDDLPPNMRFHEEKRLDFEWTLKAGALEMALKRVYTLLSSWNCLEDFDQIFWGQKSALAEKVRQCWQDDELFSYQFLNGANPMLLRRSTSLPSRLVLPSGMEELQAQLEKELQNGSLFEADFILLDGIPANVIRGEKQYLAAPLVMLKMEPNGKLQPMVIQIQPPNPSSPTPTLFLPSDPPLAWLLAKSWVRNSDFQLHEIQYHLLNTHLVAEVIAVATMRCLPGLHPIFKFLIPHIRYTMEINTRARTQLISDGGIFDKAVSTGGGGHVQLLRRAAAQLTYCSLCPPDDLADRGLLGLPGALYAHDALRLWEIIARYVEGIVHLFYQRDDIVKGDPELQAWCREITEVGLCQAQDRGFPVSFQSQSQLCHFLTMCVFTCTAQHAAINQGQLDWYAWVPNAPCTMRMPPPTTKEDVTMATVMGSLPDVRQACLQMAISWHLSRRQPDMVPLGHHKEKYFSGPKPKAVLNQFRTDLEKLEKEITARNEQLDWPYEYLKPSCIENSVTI
#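 Purified human 12hLO at 150 nM in 25 mM Hepes, 0.01% Triton X-100, pH 7.0, preincubated 15 min at room temperature with compound. Reaction started with 40 uM arachidonic acid, 30 min at room temperature. Hydroperoxide measured by Fe-xylenol orange, 573/405 nm absorbance ratio.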
# HT1080 IDH1KD tx = qHTS for induction of synthetic lethality in tumor cells producing 2HG: qHTS for the HT-1080-IDH1KD cell line. HT-1080 IDH1 knockdown viability, ATP luminescence, 48 h. Potency, µM (series often up to 46.1 µM), hits mostly cytotoxic. actives 2% (n = 360,000)
#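 IDH1KD HT-1080 cells, 750/well, RPMI + 5% FBS; compound pinned after 2 h settling; 48 h, 37 °C; CellTiter-Glo luminescence; % activity normalised to DMSO and no-cell wells; curves fitted, classed by r2 and efficacy.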
# HT1080NT lethal = qHTS for induction of synthetic lethality in tumor cells producing 2HG: qHTS for the HT-1080-NT fibrosarcoma cell line; actives 1.6% (n = 360,000); HT-1080-NT fibrosarcoma viability, CellTiter-Glo ATP luminescence, 48 h; Potency, µM (titrated, usually from 46.1 µM), hits mostly cytotoxic;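 also: NT is the 2HG producing partner of a matched IDH1 knockdown line; nearly all actives have a fitted effect of over 55% in size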
#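 Read-out is CellTiter-Glo luminescence after 10 minutes at room temperature, following 48 hours' compound treatment of HT-1080-NT cells (750 cells/well, RPMI, 5% FBS, 37 degrees C).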
# DT40 TDP1 no CPT = qHTS for Inhibitors of human tyrosyl-DNA phosphodiesterase 1 (TDP1): qHTS in cells in absence of CPT; DT40 Tdp1-/- hTDP1 cells, no CPT, ATP luminescence, 48 h; Potency, µM (top dose mostly 46.2 µM), most hits filed as inhibitors; AID 686978, 2013; actives 15% (n = 420,000); also: nearly all actives have a fitted effect of over 55% in size
#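 Seeded 400 DT40-hTDP1 cells/well (vehicle DMSO, no 20 nM CPT); pinned compounds; ≥48 hr at 37 °C; CellTiter-Glo luminescence as viability measure.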
# TDP1 cell CPT = qHTS for Inhibitors of human tyrosyl-DNA phosphodiesterase 1 (TDP1): qHTS in cells in presence of CPT. chicken DT40 Tdp1-/-;hTDP1 cells + 20 nM CPT, ATP luminescence, 48 h. Potency, µM (highest dose often 46.2 µM), hits mostly inhibitors. actives 12% (n = 420,000). AID 686979, 2013; also: nearly all actives have a fitted effect of over 55% in size
#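 Chicken DT40 Tdp1-/- cells complemented with human TDP1, 400 cells/well, exposed to compounds plus 20 nM camptothecin for at least 48 h at 37 C; viability read as ATP content by CellTiter-Glo luminescence.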
# Hits are given with their value; i = inactive; ? = inconclusive; nt = no result given. Unless noted, calls follow the shape of the dose curve; as a rule, active = well fitted curve in the direction sought with a large enough effect; inconclusive = small, poorly fitted or top-dose-only effect, or another doubt; inactive = no such curve, though single readings can be large; an effect the other way counts as inactive or inconclusive.
SMILES,IL1B secr inh,ALOX12 inh,HT1080 IDH1KD tx,HT1080NT lethal,DT40 TDP1 no CPT,TDP1 cell CPT
CCOC(=O)c1c(NC(=O)CSc2cn(CCNC(=O)c3ccc(OCC)cc3)c3ccccc23)sc2c1CCC2,nt,i,nt,nt,i,i
COc1ccc(CCNc2ncnc3c2cnn3-c2cccc(Cl)c2)cc1,nt,40µM,nt,nt,26µM,?
CCCCCCN(C(=O)CCl)c1ccccc1,-66.5,?,?,3.66µM,10.3µM,16.4µM
CCOC(=O)C1=C(C)N=c2s/c(=C/c3ccco3)c(=O)n2C1c1cccc(OC)c1 (stereo not given),i,nt,i,i,23µM,?
COc1ccc([C@H]2[C@H]3C=CC[C@@H](C)[C@@H]3C(=O)N2Cc2ccccc2)cc1Cl,i,?,i,i,16µM,?
c1csc(-c2noc(CNc3ccc(-n4cnnn4)cc3)n2)c1,nt,i,nt,nt,nt,nt
Cn1nccc1CN1CCCC2(COc3ccccc3C(=O)N2)C1 (stereo not given),nt,i,nt,nt,nt,nt
CCn1cc(C(=O)O)c(=O)c2cnc(N3CCN(C(=S)Nc4ccccc4)CC3)nc21,i,i,i,i,?,?
COc1ccccc1CNS(=O)(=O)c1ccc2c(c1)CCCN2C(C)=O,i,i,i,i,i,i
COc1ccc(C(NC(=O)C2CCN(CCOc3ccc(Cl)cc3Cl)CC2)c2ccccn2)cc1 (stereo not given),-56,i,21µM,23µM,23µM,?
CN(C)CCNC(=O)c1cnc2c(c1)N(Cc1ccccc1)CCC2,nt,i,nt,nt,nt,nt
CCN1CCN(CC2COc3ccccc3O2)CC1 (stereo not given),i,?,i,i,i,i
COc1ccccc1Cc1c(-c2ccccc2)nc2ccc(Cl)cn12,i,?,i,i,?,?
COc1c(C)cccc1C(=O)Nc1ccc2oc(-c3ccncc3)nc2c1,nt,i,nt,nt,nt,nt
CCS(=O)(=O)N1Cc2ccccc2CC1C(=O)Nc1nc2ccccc2s1 (stereo not given),i,i,i,i,16µM,?
COc1ccc([C@H]2CC(=O)C=C(c3ccc(F)cc3OCc3ccccc3)C2)cc1,i,i,i,i,?,?
O=C(CN1CCOCC1)N1CC(=O)N2[C@@H](CO)[C@H](c3ccc(Br)cc3)[C@@H]2C1,nt,i,nt,nt,nt,nt
CSC(SC)=C(C#N)C(=O)c1ccccc1,-89,i,21µM,?,2.6µM,2.1µM
COc1ccc(-c2csc(NC(=O)COC(=O)c3ccco3)n2)cc1,i,i,i,i,?,23.1µM
Cc1ccc(OCCN2CCN(c3ncnc4sc(C)c(C)c34)CC2)cc1,?,?,i,i,3.7µM,3.7µM
COc1ccc(NC(=O)C2CCN(Cc3cnn(-c4ccccc4)c3-n3cccc3)CC2)cc1OC,?,i,i,i,?,?
O=C(c1ccc(OC2CCN(C(=O)C3CC3)CC2)nc1)N1CCOCC1,nt,i,nt,nt,nt,nt
CN(C)c1ccc(C(=O)NC2CCN(c3cn[nH]c(=O)c3)CC2)cc1,nt,i,nt,nt,nt,nt
CCCCCCCOc1ccc(OC(=O)c2cccnc2)cc1,i,i,i,i,8.2µM,5.17µM
O=C(NCc1ccccc1)c1csc(-c2cccnc2)n1,?,i,i,i,5.8µM,?
SMILES,IL1B secr inh,ALOX12 inh,HT1080 IDH1KD tx,HT1080NT lethal,DT40 TDP1 no CPT,TDP1 cell CPT
CN1CCN(S(=O)(=O)c2cccc(C(=O)N(C)Cc3c(F)cccc3Cl)c2)CC1,i,?,i,i,?,?
S=C(NCc1ccc(Cl)cc1)NCc1ccc(Cl)c(Cl)c1,nt,i,nt,nt,nt,nt
Cc1[nH]c(C)c(S(=O)(=O)N2CCN(c3cccc(Cl)c3)CC2)c1C(=O)N1CCCCC1,i,?,i,i,21µM,21µM
O=C(O)/C(=C\c1ccccc1OC(F)F)Sc1nnc(-c2ccc(F)cc2)o1,i,i,i,i,?,20.6µM
Cc1ccc(C)c(Nc2nn3c(=O)c4ccc(C(=O)NCc5ccccc5)cc4nc3s2)c1,nt,i,nt,nt,7.31µM,5.17µM
Cc1ccc(NC2=C/C(=N/S(=O)(=O)c3cccs3)c3ccccc3C2=O)cc1,-89,i,4.1µM,2.9µM,3.3µM,1.8µM
COC(=O)[C@@H]1Cc2ncn(C(C)C)c2CN1S(=O)(=O)c1ccc(C#N)cc1,nt,i,nt,nt,nt,nt
CCC1=C(C(=O)OC)C(c2ccc(C)cc2C)N2C(CC(=O)N3CCC(C)CC3)=CSC2=N1 (stereo not given),nt,i,nt,nt,nt,nt
Cc1ccc(/C(N)=N/OC(=O)N2CCOCC2)cc1,i,i,18µM,?,?,18µM
CCN(CC)S(=O)(=O)c1cc(OC)ccc1N=Nc1ccc(O)c2ncccc12,i,i,?,?,?,7.31µM
Cc1c(-c2ccccc2)c(=O)oc2ccc(OS(=O)(=O)c3ccccc3)cc12,nt,i,nt,nt,nt,nt
Cc1c2cnccc2c(C)c2c1c1ccccc1n2CCOC(=O)c1ccccc1,nt,nt,nt,nt,11µM,?
CN(C)c1ccc(CC(=O)c2nc3ccccc3s2)cc1,i,?,i,i,?,16.4µM
CN(C)S(=O)(=O)c1cccc(C(=O)Nc2ccc(N3CCOCC3)cc2)c1,i,?,i,i,i,i
COc1ccc(C)cc1NC(=O)CSc1nc(=O)n(Cc2cccnc2)c2c1CCC2,nt,i,nt,nt,18µM,?
COc1cccc(CN(C)C(=O)C23CC4CC(C2)CC(c2ccccc2)(C4)C3)c1OC,nt,i,nt,nt,nt,nt
Nc1ncn(C(=S)Nc2ccccc2)n1,?,?,i,i,1.3µM,1.2µM
CCc1cc2c(NCC(=O)O)ncnc2s1,i,i,i,i,?,i
COc1ccc(CCn2c(NN)nc3c2c(=O)[nH]c(=O)n3C)cc1,i,i,?,8.2µM,5.17µM,4.61µM
Clc1cccc(Cc2c(-c3ccccc3)nc3ccc(Br)cn23)c1,i,?,i,i,?,?
FC(F)Oc1ccc(N=C2SCC3CCCCN23)cc1 (stereo not given),i,i,i,i,23.1µM,?
COc1ccc(-c2nc(C)c(CCNC(=O)c3cccc(C)c3)s2)cc1OC,nt,i,nt,nt,nt,nt
COc1ccc(Br)cc1CNC(=O)c1ccc2c(c1)N(Cc1ccc(C)cc1)CCS2,nt,i,nt,nt,?,?
CCn1c(SCc2cccnc2)nnc1-c1c[nH]c2ccccc12,i,i,i,i,?,14.6µM
COc1ccc(CN2[C@@H](CC(C)=O)c3ccc(/C=C/C(C)=O)cc3S2(=O)=O)cc1,-102,i,?,?,9.2µM,7.3µM
Cc1cc(C)cc(NC(=O)Cc2csc(COc3cccc(C)c3)n2)c1,nt,50µM,nt,nt,i,i
COc1ccc(OC)c(-c2csc(NC(=O)C3=NN(c4ccccc4)C(=O)CC3)n2)c1,i,i,i,i,20.6µM,i
